Laboratory results from PubChem BioAssay (NCI).
The panel holds about 83,000 compounds, 20% with a hit somewhere; the sample as a whole holds those more often.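 A percent growth of 40 corresponds to 60% growth inhibition; 0 means no net growth; -100 means all cells died. Active threshold: below 10.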 Values without a mark were called inactive. Activity calls are given as the source filed them.

What follows are molecules tested on NCI-H322M lung (assay: NCI-60 one-dose screen, 48 h (100 = growth as untreated, 0 = no growth, -100 = all killed)). Conditions: 10 µM unless noted.
CCCCCCCC/C=C/CCCCCCCC1=NC(C)(C)CN1CC(C)O (stereo not given) gave a growth of 53.9%.
Molecule COc1cc(C2NC(c3ccc(Cl)cc3)C(C)C(=NC(=O)c3cnccn3)C2C)cc(OC)c1OC (stereo not given) has a growth of 113%.
For C[C@@H]1CC[C@H]2[C@@H](C)C(O)O[C@@H]3O[C@]4(C)CC[C@@H]1[C@]32OO4 (stereo not given in full), the growth was 68.9%.
C/C(=C\CCc1ccsc1)CC/C=C(\C)CCCN1CCN(CCO)CC1 showed a growth of 71.8%.
Work on CN1COc2ccc3ccccc3c2C1 yielded a growth of 91.4%.
Molecule COc1ccc(-c2cnnn2-c2cc(OC)c3c(c2)OCO3)cc1 has a growth of 42.8%.
In the case of Nc1c2ccccc2nc2ccccc12 (tested in a mixture with another compound), the growth is reported as 29.8%.
CCOC(=O)C1=C(C)N2C(=NC3=C(CCC/C3=C\c3ccc(Cl)cc3)C2c2ccc(Cl)cc2)S1 (stereo not given) showed a growth of 101%.
C=C(C)[C@H]1CC/C(C)=C/CC[C@]2(C)O[C@H]2CC/C(C=O)=C\C1O (stereo not given in full) gave a growth of 111%.
CCN(CC)CCCCNc1c2ccccc2[n+](C)c2c1[nH]c1ccccc12 was tested, and the growth was -35.5% (active).
Cn1cc(-c2csc(-c3c[nH]c4ncccc34)n2)c2cc(F)cnc21 showed a growth of 70.7%.
In the case of Nc1ccccc1-c1ccc([N+](=O)[O-])cc1, the growth is reported as 57%.
Work on Cc1ccc(NC(=O)Nc2ccc(-c3cccnc3)cc2N2CCC(CO)CC2)cc1 yielded a growth of 34.3%.
With NNC(=O)C1CC2c3ccccc3C1c1ccccc12 (stereo not given) the growth was 116%.
NS(=O)(=O)c1ccc(NC2=C(Cl)C(=O)c3ccccc3C2=O)cc1 showed a growth of 113%.
